Measurements as given in PubChem BioAssay AID489008 (National Center for Advancing Translational Sciences (NCATS), 2010).
Inconclusive results are not listed. Active and inactive are the calls of the source. Calls come from the whole dose curve; as a rule, active = well fitted inhibition curve with a large enough effect; inconclusive = small, poorly fitted or top-dose-only effect; inactive = flat fitted curve, though single readings scatter.

biological target: Ferritin light chain (Equus caballus) (UniProt P02791); assay: Confirmation Assay for Identification of Novel General Anesthetics; settings: apoferritin 1-aminoanthracene fluorescence displacement; note: nearly all actives have a fitted effect of over 40% in size
In short: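 Competitive displacement of profluorescent 1-aminoanthracene from 10 uM horse-spleen apoferritin in 50% saturated 1-AMA/PBS; 10 min RT, fluorescence Ex 380/Em 535. Normalized to free 1-AMA and complex; four-parameter Hill fit.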
Potency is the fitted concentration of half-maximal effect.

Sequence of Ferritin light chain (Equus caballus) (P02791 2-175 limits assumed): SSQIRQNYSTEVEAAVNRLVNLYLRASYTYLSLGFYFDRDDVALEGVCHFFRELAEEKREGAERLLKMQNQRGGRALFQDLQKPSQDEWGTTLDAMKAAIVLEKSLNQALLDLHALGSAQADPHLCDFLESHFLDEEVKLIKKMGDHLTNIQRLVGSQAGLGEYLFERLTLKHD

Potency, active:
O=C(CSc1ccccn1)N1CCc2ccccc21 8.91 µM
O=C(CN1CCOCC1)Nc1ccc(C2CCCCC2)cc1 31.6 µM
Cc1cccc(NC(=O)N2CCCCCC2)c1C 8.91 µM
NCCOc1ccc(C2CCCCC2)cc1 7.94 µM
Cc1cccc(C(=O)N2CCCCCC2)c1 22.4 µM
Fc1ccccc1CSc1nncn1NC/C=C/c1ccccc1 31.6 µM
COc1ccc(/C=N/NC(=O)CC(=O)NC2CCCCC2)cc1 6.31 µM
COc1cccc(NC(=O)CN2C(=O)NC(C)(CCC(C)C)C2=O)c1 (stereo not drawn) 17.8 µM
Cc1ccc(O)c(Sc2cc(C)ccc2O)c1 7.94 µM
CC1CCCCC1NC(=O)COC(=O)COc1ccccc1Cl (stereo not drawn) 17.8 µM
CCN1C(=O)N(c2cccc3ccccc23)C(C)=CC1(C)C 14.1 µM
O=C(CCC1CCCCC1)Nc1nccs1 39.8 µM
O=c1c2c3c(sc2ncn1-n1cccc1)CCCCC3 10 µM
Cc1cc(C(F)(F)F)n(-c2ccc(N)cc2)n1 17.8 µM
Cc1cc(C)n2nc(CC(=O)NC3CCCCCCC3)nc2n1 10 µM
O=C(NC1C2CC3CC(C2)CC1C3)c1ccc(Br)o1 (stereo not drawn) 11.2 µM
Cc1ccccc1CSc1nsc(N)n1 17.8 µM
O=C1c2ccsc2SCCN1Cc1ccccc1Cl 14.1 µM
O=C(CSc1ccccc1)N1CCc2ccccc21 20 µM
Cc1ccc(O)c(N=Nc2ccccc2)n1 22.4 µM
O=C(c1csc2ccccc12)N1CCCCCC1 31.6 µM
O=C1CC2(CCCC2)CC(=O)N1c1ccccc1 15.8 µM
O=C(Nc1cccc(F)c1)N1CCCCCC1 12.6 µM
Cc1ccc(Cn2cccc(NC(=O)NCc3ccccc3)c2=O)cc1 7.08 µM
Cc1ccc(NC(=O)Cn2nc(-c3ccco3)ccc2=O)cc1Cl 28.2 µM
O=C(O)Cc1csc(Nc2cccc(Cl)c2)n1 12.6 µM
O=C(CSc1ccccn1)C12CC3CC(CC(C3)C1)C2 6.31 µM
Cc1ccc(OCc2cc(C(=O)NC3CCc4ccccc43)no2)cn1 (stereo not drawn) 17.8 µM
CC1Cc2ccccc2N1C(=O)CSC1=NCCS1 (stereo not drawn) 10 µM
O=[N+]([O-])c1ccc(CNc2ccc(Cl)cc2)s1 22.4 µM
Cc1ccccc1OCC(=O)N1CCCc2ccccc21 17.8 µM
Cc1ccccc1Nc1cccc2nonc12 20 µM
O=C(COC(=O)c1cccs1)NC12CC3CC(CC(C3)C1)C2 11.2 µM
Cc1cc(C)n(-c2ccc(C(=O)NCc3ccc4c(c3)OCO4)cc2)n1 15.8 µM
O=C(OCC(=O)C12CC3CC(CC(C3)C1)C2)c1ccccn1 14.1 µM
CC(=O)Nc1ccc(C(=O)OCC(=O)NC2CCCCCCC2)cc1 15.8 µM
O=C(NC1CCCCCC1)c1nnc(Cc2ccc(Cl)cc2)o1 15.8 µM
Cc1ccc(C(=O)N2CCCc3ccccc32)c(F)c1F 22.4 µM
